Inconclusive results are not listed. Unmarked numbers belong to inactive results. Activity calls are given as the source filed them. Calls come from the whole dose curve; as a rule, active = well fitted cell-killing curve with a large enough effect; inconclusive = small, poorly fitted or top-dose-only effect; inactive = flat fitted curve, though single readings scatter.
experiment: Cell Viability - LYMP2-016 (AID 984); conditions: LYMP2-016 lymphoblastoid cell viability, qHTS; series mostly up to 92.2 µM; activity change, negative = cytotoxicity: at the top concentration;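 note: cells exposed to compound for 24 hours at 37 °C; nearly all actives have a fitted effect of over 55% in size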; for activity change, negative = cytotoxicity: % is set by controls: 0 for no effect and ±100 for the full control effect
Method in brief: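 Acute toxicity in a Coriell human lymphoblastoid line is scored as loss of intracellular ATP over 24 h of treatment in complete medium. CellTiter-Glo signal is fitted across concentrations with the Hill equation to give AC50.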
Potency is the fitted concentration of half-maximal effect.

Row | Compound | activity change, negative = cytotoxicity | Potency
1 | CCCCCCc1ccc(-c2ccc(C#N)cc2)cc1 | -4.93% | 
2 | Nc1cnn([C@@H]2O[C@H](CO)[C@@H](O)[C@H]2O)c(=O)n1 | 4.54% | 
3 | CCCCCCCCOc1ccc(C(=O)O)cc1 | -4.37% | 
4 | Oc1c(Cl)cc(Cl)c(Cl)c1Cl | -4.06% | 
5 | CC(C)OCC1CO1 (stereo unspecified) | -2.4% | 
6 | C/C(Cl)=C/CCl | -9.1% | 
7 | CCCCNCC | -2.88% | 
8 | O=c1[nH]ncc2ccccc12 | -0.59% | 
9 | c1ccc(COCc2ccccc2)cc1 | -6.58% | 
10 | O=[N+]([O-])c1cccc(I)c1 | 6.9% | 
11 | Nc1ccc2c(c1)C(=O)c1ccccc1C2=O | -28.7% | 
12 | c1ccc2c(c1)ccc1ccccc12 | -4.24% | 
13 | Nc1ccc(N=Nc2ccccc2)c(N)c1 | -17.1% | 
14 | Cc1ccc(C(=O)O)cc1[N+](=O)[O-] | -2.11% | 
15 | COc1ccc([N+](=O)[O-])cc1N | -8.75% | 
16 | OCC(CO)(CBr)CBr | -0.934% | 
17 | Nc1cc(C(=O)O)c(O)c(S(=O)(=O)O)c1 | 0.429% | 
18 | Oc1ccc2c(c1)OCO2 | -0.886% | 
19 | c1ccncc1 | -6.43% | 

Row | Compound | activity change, negative = cytotoxicity | Potency
20 | CC(=O)OC1CC(C)OC(C)O1 (stereo unspecified) | -2.81% | 
21 | O=C(OCc1ccccc1)c1ccccc1O | -4.98% | 
22 | C/C=C/C=C/C=O |  | 50.1 µM (active)
23 | CCN(CC)c1ccc2c(C)cc(=O)oc2c1 | -9.16% | 
24 | c1c[nH]cn1 | -3.33% | 
25 | c1ccc(SCCSc2ccccc2)cc1 | -2.35% | 
26 | O=C(O)/C=C/c1ccc(/C=C/C(=O)O)cc1 | -7.7% | 
27 | CCCCOC(=O)COc1ccc(Cl)cc1Cl | -1.14% | 
28 | CC(=O)OC(C(=O)c1ccccc1)c1ccccc1 (stereo unspecified) | -3.68% | 
29 | CCCCCCN | 2.36% | 
30 | CC(=O)Nc1cccc(C)c1 | -7.82% | 
31 | CCC(Cl)CC(Cl)C(Cl)C(Cl)C(Cl)C(C)Cl (stereo unspecified) | -0.827% | 
32 | COc1ccc(C)cc1N | -3.18% | 
33 | CCc1ccc(C(c2ccc(CC)cc2)C(Cl)Cl)cc1 | -7.58% | 
34 | O=[N+]([O-])c1ccccc1Nc1ccccc1 | -4.34% | 
35 | C=CC1CO1 (stereo unspecified) | -2.54% | 
36 | COc1cc(-c2ccc(N=C=O)c(OC)c2)ccc1N=C=O | 8.34% | 
37 | CCOC(=O)C1OC1c1ccccc1 (stereo unspecified) | -4.72% | 
38 | COc1ccc(C(=O)Nc2ccccc2)cc1[N+](=O)[O-] | 4.99% | 

experiment: Cell Viability - LYMP2-018 (AID 985); conditions: LYMP2-018 lymphoblastoid cells, viability (qHTS); series mostly up to 92.2 µM; activity change, negative = cytotoxicity: at the top concentration;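 note: compound exposure lasted 24 hr at 37 °C; nearly all actives have a fitted effect of over 50% in size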;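 for activity change, negative = cytotoxicity: plate controls were DMSO only for no effect and tetraoctylammonium bromide at 92 µM for full effect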
Method in brief: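 2500 cells/well; 5 hr 37 C; cmpd 24 hr 37 C, complete medium; CellTiter-Glo 30 min RT; luminescence. Tetraoctylammonium bromide positive control. AC50 via Hill fit.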

Row | Compound | activity change, negative = cytotoxicity | Potency
39 | CCCCCCc1ccc(-c2ccc(C#N)cc2)cc1 | -6.86% | 
40 | Nc1cnn([C@@H]2O[C@H](CO)[C@@H](O)[C@H]2O)c(=O)n1 | -3.56% | 
41 | CCCCCCCCOc1ccc(C(=O)O)cc1 | -12.4% | 
42 | Oc1c(Cl)cc(Cl)c(Cl)c1Cl | 12.5% | 
43 | CC(C)OCC1CO1 (stereo unspecified) | -10.4% | 
44 | C/C(Cl)=C/CCl | -15.4% | 
45 | CCCCNCC | 4.62% | 
46 | O=c1[nH]ncc2ccccc12 | -7.52% | 
47 | c1ccc(COCc2ccccc2)cc1 | 1.33% | 
48 | O=[N+]([O-])c1cccc(I)c1 | -7.03% | 
49 | Nc1ccc2c(c1)C(=O)c1ccccc1C2=O | -28.7% | 
50 | c1ccc2c(c1)ccc1ccccc12 | -0.955% | 
51 | Nc1ccc(N=Nc2ccccc2)c(N)c1 | -15.4% | 
52 | Cc1ccc(C(=O)O)cc1[N+](=O)[O-] | -8.52% | 
53 | COc1ccc([N+](=O)[O-])cc1N | -24.3% | 
54 | OCC(CO)(CBr)CBr | -6.09% | 
55 | Nc1cc(C(=O)O)c(O)c(S(=O)(=O)O)c1 | -9.16% | 
56 | Oc1ccc2c(c1)OCO2 | -24% | 
57 | c1ccncc1 | -6.43% | 

Row | Compound | activity change, negative = cytotoxicity | Potency
58 | CC(=O)OC1CC(C)OC(C)O1 (stereo unspecified) | 2.12% | 
59 | O=C(OCc1ccccc1)c1ccccc1O | 2.24% | 
60 | C/C=C/C=C/C=O |  | 39.8 µM (active)
61 | CCN(CC)c1ccc2c(C)cc(=O)oc2c1 | -27.8% | 
62 | c1c[nH]cn1 | -0.291% | 
63 | c1ccc(SCCSc2ccccc2)cc1 | -8.77% | 
64 | O=C(O)/C=C/c1ccc(/C=C/C(=O)O)cc1 | -6.3% | 
65 | CCCCOC(=O)COc1ccc(Cl)cc1Cl | 2.42% | 
66 | CC(=O)OC(C(=O)c1ccccc1)c1ccccc1 (stereo unspecified) | 1.41% | 
67 | CCCCCCN | -12.9% | 
68 | CC(=O)Nc1cccc(C)c1 | -17.1% | 
69 | CCC(Cl)CC(Cl)C(Cl)C(Cl)C(Cl)C(C)Cl (stereo unspecified) | -8.24% | 
70 | COc1ccc(C)cc1N | -10.8% | 
71 | CCc1ccc(C(c2ccc(CC)cc2)C(Cl)Cl)cc1 | -10.5% | 
72 | O=[N+]([O-])c1ccccc1Nc1ccccc1 | 0.345% | 
73 | C=CC1CO1 (stereo unspecified) | -7.61% | 
74 | COc1cc(-c2ccc(N=C=O)c(OC)c2)ccc1N=C=O | -11% | 
75 | CCOC(=O)C1OC1c1ccccc1 (stereo unspecified) | -16.1% | 
76 | COc1ccc(C(=O)Nc2ccccc2)cc1[N+](=O)[O-] | -19.3% | 

Source: PubChem BioAssay (NCATS)
